Reference: PubChem BioAssay (NCATS)
Inconclusive results are not listed. Entries that show only a call come without a potency. Activity calls are given as the source filed them. Calls come from the whole dose curve; as a rule, active = well fitted inhibition curve with a large enough effect in the signal ratio, with a control signal flat (not every such curve was filed as active); inconclusive = small, poorly fitted or top-dose-only effect, or effect the other way, or a change in a side signal; inactive = flat fitted curve, though single readings scatter; the % refers to the signal ratio.

biological target: Peroxisome proliferator-activated receptor gamma (Homo sapiens) (UniProt P37231); assay: qHTS assay for small molecule antagonists of peroxisome proliferator-activated receptor gamma signaling (AID 588537); conditions: HEK293 PPARg-UAS-bla, beta-lactamase ratio, antagonist mode; series mostly up to 76.8 µM
Sequence (P37231 whole entry, looked up): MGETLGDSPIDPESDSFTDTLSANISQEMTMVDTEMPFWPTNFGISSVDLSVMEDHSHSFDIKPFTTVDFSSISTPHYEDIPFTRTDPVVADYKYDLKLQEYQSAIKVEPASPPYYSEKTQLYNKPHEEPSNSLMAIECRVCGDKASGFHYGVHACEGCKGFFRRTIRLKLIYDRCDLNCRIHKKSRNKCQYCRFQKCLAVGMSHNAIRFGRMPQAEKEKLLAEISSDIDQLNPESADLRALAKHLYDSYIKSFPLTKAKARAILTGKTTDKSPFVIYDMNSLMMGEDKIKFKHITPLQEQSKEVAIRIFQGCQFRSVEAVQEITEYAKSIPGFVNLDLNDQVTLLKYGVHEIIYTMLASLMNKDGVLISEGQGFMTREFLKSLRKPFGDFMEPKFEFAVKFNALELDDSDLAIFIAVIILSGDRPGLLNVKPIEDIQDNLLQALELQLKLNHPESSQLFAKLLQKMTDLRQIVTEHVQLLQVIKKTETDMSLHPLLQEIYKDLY
From the text: NIH Chemical Genomics Center [NCGC]
U.S. Environmental Protection Agency [EPA]
National Institutes of Environmental Health Sciences [NIEHS]
National Toxicology Program [NTP]
The Peroxisome proliferator-activated receptors (PPARs) are lipid-activated transcription factors of the nuclear receptor superfamily with three distinct subtypes namely PPAR alpha, PPAR delta (also called PPAR beta) and PPAR gamma. All these subtypes heterodimerizes with Retinoid X receptor (RXR) and these heterodimers regulate transcription of various genes. PPAR-gamma (glitazone receptor) ligands have been used in the treatment of type 2 diabetes and dyslipidaemia. It is involved in the regulation of glucose and lipid metabolism. PPAR-gamma activates certain genes like Paraoxonase 1 which is responsible for hydrolyzing organophosphates. PPAR-gamma ligands may also be therapeutically important in the treatment of coronary artery disease, obesity and cancer and atherosclerosis.
NCGC Assay Protocol Summary
Using a beta-lactamase reporter-gene under control of Peroxisome Proliferator-Activated-gamma (PPAR-gamma) response element, a cell-based assay [GeneBLAzer PPAR-gamma-UAS-bla assay developed by Invitrogen] was used to measure PPAR-gamma ligands signaling. GeneBLAzer PPAR-gamma-UAS-bla-HEK293 cells were used with assay medium containing 1% charcoal/dextran treated FBS. The assay was performed in clear bottom black Greiner 1536-well plates. Library compounds were measured for their ability to inhibit the reporter gene activity. Compounds were screened in a titration series in 1536-well format. The fluorescence intensity (405 nm excitation, 460/530 nm emission) was measured using an EnVision plate reader. Data was normalized relative to Rosiglitazone control (50 nM, 100%), and DMSO only wells (basal, 0%). Concentration-response titration points for each compound were fitted to the Hill equation yielding concentrations of half-maximal inhibition (IC50) and maximal response (efficacy) values.
qHTS protocol for PPAR-gamma beta-lactamase assay in antagonist mode
[Step] [Parameter] [Value] [Description]
1. Reagent; 5 uL; 3000 cells/well
2. Incubation; 37 C for 6-6.5 hrs
4. Controls (GW9662, PPAR-gamma antagonist); 23 nL,
5. Agonist (Stimulator); 1uL; Rosiglitazone at 50 nM (final) concentration
6. Incubation; 37 C for 16 hrs
7. Detection reagent; 1 uL of CCF4-dye
8. Incubation; RT for 2 hrs
9. Detection; Fluorescence; Envision plate reader

Compound	Potency
CCCCOCC1CO1 (stereo not given)	inactive
OCC(Cl)CCl (stereo not given)	inactive
CCOC(=O)CC(SP(=O)(OC)OC)C(=O)OCC (stereo not given)	inactive
c1ccc(C2CO2)cc1 (stereo not given)	inactive
CCCCCCCCCCCCCl	inactive
Cc1ccc2c(c1N)C(=O)c1ccccc1C2=O	inactive
CN(C)C(=O)Nc1ccc(Cl)cc1	inactive
CCOC(=O)C1OC1(C)c1ccccc1 (stereo not given)	inactive
CC(C)CC(C)N (stereo not given)	inactive
CC(C#N)CCC#N (stereo not given)	inactive
O=[N+]([O-])c1ccccc1O	inactive
O=C(Cl)c1ccccc1F	inactive
CC(C)C#N	inactive
Nc1ccc(-c2ccc(N)c(Cl)c2)cc1Cl	inactive
Clc1ccc(C(Cl)(Cl)Cl)cc1Cl	inactive
CC(Cl)(Cl)Cl	inactive
O=c1ccc(=O)[nH][nH]1	inactive
Clc1ccccc1	inactive
CN(C)C(=O)Cl	inactive
COc1c(C(C)(C)C)cc([N+](=O)[O-])c(C)c1[N+](=O)[O-]	inactive

Compound	Potency
Nn1cnnc1	inactive
CC1CC(=O)O1 (stereo not given)	inactive
Nc1ccc(-c2ccc(N)cc2)cc1	inactive
Oc1ccc(Cl)c(Cl)c1Cl	inactive
Nc1cc(Cl)cc(C(=O)O)c1Cl	inactive
Nc1ccc([N+](=O)[O-])cc1N	inactive
FC(Cl)(Cl)Cl	inactive
CCCBr	inactive
OCCCCO	inactive
ClC(Cl)(Cl)C(Cl)(Cl)Cl	inactive
Clc1ccc(C(Cl)(Cl)Cl)c(Cl)c1	inactive
CC[N+](=O)[O-]	inactive
OCCBr	inactive
Cc1ccc(N)cc1N	inactive
N#CC(O)c1ccccc1 (stereo not given)	inactive
N#CCc1ccccc1	inactive
CN1CSC(=S)N(C)C1	inactive
CCOP(=S)(OCC)SCCSCC	inactive
Cc1cc(Cl)ccc1O	inactive
O=[N+]([O-])c1ccc(O)c([N+](=O)[O-])c1	inactive
